Holding throughout (test): NCI-60 one-dose screen, 48 h (100 = growth as untreated, 0 = no growth, -100 = all killed)
Assay [1] concerns MCF7 breast.
In assay [2] the test system is SR leukemia. The conditions noted are these: 10 µM unless noted.
For assay [3], the system named is RPMI-8226 leukemia. The conditions noted are these: 10 µM unless noted.
In assay [4] the test system is OVCAR-5 ovarian. The conditions noted are these: 10 µM unless noted.
Assay [5] deals with SK-OV-3 ovarian. The conditions noted are these: 10 µM unless noted.
The test system of assay [6] is OVCAR-3 ovarian. The conditions noted are these: 10 µM unless noted.
In assay [7] the test system is HS 578T breast. The conditions noted are these: 10 µM unless noted.
The subject of assay [8] is NCI/ADR-RES ovarian. The conditions noted are these: 10 µM unless noted.
In assay [9] the test system is T-47D breast. The conditions noted are these: 10 µM unless noted.
Assay [10] has as its system BT-549 breast. The conditions noted are these: 10 µM unless noted.
In assay [11] the test system is MDA-MB-435 melanoma. The conditions noted are these: 10 µM unless noted.
For assay [12], the system named is SW-620 colon. The conditions noted are these: 10 µM unless noted.
The subject of assay [13] is HCT-116 colon. The conditions noted are these: 10 µM unless noted.
Assay [14] concerns HCC-2998 colon. The conditions noted are these: 10 µM unless noted.
Assay [15] has as its system KM12 colon. The conditions noted are these: 10 µM unless noted.
Assay [16] relates to OVCAR-8 ovarian. The conditions noted are these: 10 µM.
Assay [17] concerns OVCAR-4 ovarian. The conditions noted are these: 10 µM unless noted.
For assay [18], the system named is IGROV1 ovarian. The conditions noted are these: 10 µM unless noted.

Where “and” joins values, the source holds several entries; their conditions need not be identical. Identical values can stand only once. This is part of a sample that, as a whole, favours compounds with a hit. Of some 83,000 tested, about 20% had one in any assay.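 How to read the values: 0–100, growth inhibition (40 = 60% inhibited); 0, no net growth; -100 to 0, cell death (-40 = 40% of starting cells died; -100 = all dead).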 Calls of active or inactive are those of the source. Rule for the calls: active = growth percent below 10; inactive = the rest.

For the compound `CC1CCC2(NC1)OC1CC3C4CCC5CC(OC6OC(CO)C(OC7OC(CO)C(O)C(OC8OCC(O)C(O)C8O)C7OC7OC(CO)C(O)C(O)C7O)C(O)C6O)CCC5(C)C4CCC3(C)C1C2C` (configuration not stated), the growth in [1] (100 µM) is -86% (active) and -100% (active).
Turning to `COC1=C(C)C(=O)C2=C(C1=O)C(CO)N1C(C#N)C3CC4C(C1C2N1CCOC41)N3C` (configuration not stated), the growth is -19.5% (active) in assay [2]; -41.3% (active) in assay [3]; 11.1% (inactive) in [4]; 42.4% (inactive) in assay [5]; -18.7% (active) in assay [6]; -55.2% (active) in assay [7]. The growth was -21.4% (active) in [8]; -16.8% (active) in assay [9]; -64.3% (active) in assay [10]; -64.2% (active) in assay [11]; -28% (active) in assay [12]; -0.551% (active) in assay [1] (10 µM). The figures for the growth in assay [13], in assay [14] and in [15] were -33.7% (active), -87.3% (active) and -60.8% (active), respectively.
For the compound `COc1cccc2c1cc([N+](=O)[O-])c1c(C(=O)O)cc3c(c12)OCO3`, the growth in assay [2] is 28.1% (inactive) and 76.3% (inactive); in assay [3], 89.1% (inactive) and 82.3% (inactive); in assay [16] it was 55.2% (inactive); in assay [4], 106% (inactive) and 85.3% (inactive); in assay [17], 82.8% (inactive) and 141% (inactive); in assay [5], 86% (inactive) and 95.1% (inactive). For the same compound, the growth was 58.6% (inactive) and 59.2% (inactive) in assay [18]; 76.5% (inactive) and 103% (inactive) in assay [6]; 107% (inactive) and 110% (inactive) in assay [7]; 70.7% (inactive) and 104% (inactive) in assay [8]; 91.3% (inactive) and 84.2% (inactive) in [9]; 91.7% (inactive) and 102% (inactive) in assay [10]. Besides, the growth in assay [11] is 93.1% (inactive) and 100% (inactive); in assay [12], 79.5% (inactive) and 109% (inactive); in [1] (10 µM), 38.2% (inactive) and 94% (inactive); in assay [1] (100 µM), 15.3% (inactive) and 2.6% (active); in assay [13], 72.4% (inactive) and 92.3% (inactive); in assay [14], 47.7% (inactive) and -1.44% (active). Moreover, the growth in [15] was 84.6% (inactive) and 99.1% (inactive).
`CC[C@@]1(O)C[C@H](OC2CC(N(C)C)C(O)C(C)O2)c2c(O)c3c(c(O)c2[C@H]1OC1CC(N(C)C)C(O)C(C)O1)C(=O)c1cccc(O)c1C3=O` (some centres not stated): the growth is -7.1% (active) in assay [2]; -50.6% (active) in assay [3]; -21% (active) in assay [4]; -57.2% (active) in [17]; 24.2% (inactive) in assay [5]; -71% (active) in assay [18]. For the same compound, the growth in assay [6] was 1.09% (active); in assay [7] it was -38.5% (active); in [8], -12.7% (active); in assay [9], 1.62% (active); in [10], -61.3% (active); in assay [11] it was -86% (active). The growth in [12] is -0.489% (active); in assay [1] (10 µM), -8.26% (active); in assay [13], -3.79% (active); in assay [14], -83.6% (active); in assay [15], -50.3% (active).
As for `CCC1(O)CC(OC2CC(N(C)C)C(OC3CC4OC5CC(=O)C(C)OC5OC4C(C)O3)C(C)O2)c2c(cc3c(c2O)C(=O)c2c(O)ccc(O)c2C3=O)C1C(=O)OC` (configuration not stated), the growth is -6.58% (active) in assay [2]; -53% (active) in assay [3]; -16.1% (active) in [4]; -53.9% (active) in assay [17]; 16.1% (inactive) in assay [5]; -78.1% (active) in [18]. Moreover, the growth in assay [6] is 4.8% (active); in [7], -37% (active); in [8], -20% (active); in assay [9] it was -2.73% (active); in assay [10], -76.3% (active); in assay [11] it was -94.1% (active). Besides, the growth was -11.4% (active) in [12]; 2.21% (active) in [1] (10 µM); -2.93% (active) in [13]; -89.9% (active) in [14]; -55.3% (active) in assay [15].
Turning to `CCOC(=O)C(NC(=O)C(Cc1ccc(N(CCCl)CCCl)cc1)NC(C)=O)C(C)C` (configuration not stated), the growth was 28.2% (inactive) in [2]; 85.1% (inactive) in [3]; 83.1% (inactive) in assay [16]; 105% (inactive) in assay [4]; 96.4% (inactive) in [17]; 82.5% (inactive) in assay [5]. In addition, the growth is 79.3% (inactive) in assay [18]; 92.5% (inactive) in [6]; 101% (inactive) in [7]; 88% (inactive) in [8]; 74.5% (inactive) in [9]; 87% (inactive) in assay [10]. For the same compound, the growth in assay [11] was 101% (inactive); in assay [12], 69.4% (inactive); in assay [1] (10 µM), 61.9% (inactive); in [13] it was 77.2% (inactive); in assay [14], 73.2% (inactive); in assay [15], 94.8% (inactive).
Regarding `CCC(=O)OC1CCn2c1nc1c2C(=O)C(C)=C(N2CC2)C1=O` (configuration not stated), the growth in assay [2] is 1.48% (active); in [3] it was 2.94% (active); in [16], 3.32% (active); in assay [4], 13.5% (inactive); in assay [17], 13.2% (inactive); in [5], -53.8% (active). Further, the growth in assay [18] was -6.18% (active); in assay [6], -18.5% (active); in assay [7], -5.47% (active); in [8], 1.27% (active); in assay [9], 70.2% (inactive); in [10] it was -79.1% (active). For the same compound, the growth is -83.6% (active) in [11]; 3.77% (active) in [12]; -15.6% (active) in [1] (10 µM); 1.09% (active) in assay [13]; -52.9% (active) in assay [14]; -35.1% (active) in assay [15].
As for `CC1=C2C(=O)[C@H]3[C@@H](CC=C4C[C@@H](O)CC[C@@]43C)[C@@H]2CC[C@]12O[C@@H]1C[C@H](C)CN[C@H]1[C@H]2C`, the growth in [2] was 95.2% (inactive); in assay [3], 92% (inactive); in [16], 89.3% (inactive); in [4], 94% (inactive); in [17], 96.3% (inactive); in [5] it was 101% (inactive). The growth in [18] was 26.1% (inactive); in [6] it was 140% (inactive); in [7], 118% (inactive); in [8] it was 101% (inactive); in assay [9], 107% (inactive); in assay [11], 98.2% (inactive). In addition, the growth in assay [12] is 99.2% (inactive); in [1] (10 µM), 91.6% (inactive); in assay [13], 45.5% (inactive); in assay [14], 141% (inactive); in assay [15], 112% (inactive).

These data come from PubChem BioAssay (NCI).
